Test results published in the supplement of paper PMC10037445.
In all, about 2,900 compounds were measured (“NF-kB SEAP reporter activity, fold change vs agonist alone”: median about 0.99, highest 2% from about 2.6 on). This is one part of a sample in which the highest values are shown more often than they occur.

Legend:
[1] = tested on: RAW-Dual; assay: NF-kB SEAP reporter activity, fold change vs agonist alone; cytotoxicity flag (confluency mask): cytotoxic (confluency <70% of control); higher = enhanced NF-kB activity
In short: (§1)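 Supernatant from RAW-Dual macrophages was read after 20 hours for IRF by QuantiLuc luminescence and for NF-κB by QuantiBlue absorbance at 620 nm. The cells (50,000 cells/well in DMEM, 384-well plates, 37 °C, 5% CO2) had received 50 nL of library stock by pin tool and, 1 h later, a PRR agonist. Reporter activity is expressed relative to agonist-alone wells as fold change, and wells were flagged cytotoxic if IncuCyte confluency was under 70% of agonist controls in both mask sets.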

[2] = tested on: RAW-Dual; assay: NF-kB SEAP reporter activity, fold change vs agonist alone; higher = enhanced NF-kB activity
In short: as §1

[3] = tested on: RAW-Dual; assay: NF-kB SEAP reporter activity, fold change vs agonist alone; cytotoxicity flag (confluency mask): not cytotoxic; higher = enhanced NF-kB activity
In short: as §1

[4] = agonist: ODN 1826 (TLR9) 0.5 ug/mL
[5] = agonist: Pam2CSK4 (TLR2/6) 0.1 ug/mL
[6] = agonist: Pam3CSK4 (TLR2/1) 0.1 ug/mL
[7] = library stock concentration (final ~1000-fold dilution): 10 mM, cytotoxicity flag (confluency mask): cytotoxic (confluency <70% of control), agonist: Imiquimod (TLR7) […]
[8] = library stock concentration (final ~1000-fold dilution): 10 mM, cytotoxicity flag (confluency mask): cytotoxic (confluency <70% of control), agonist: MPLA (TLR4) […]
[9] = library stock concentration (final ~1000-fold dilution): 10 mM, cytotoxicity flag (confluency mask): not cytotoxic, agonist: MPLA (TLR4) […]
[10] = library stock concentration (final ~1000-fold dilution): 10 mM, cytotoxicity flag (confluency mask): not cytotoxic, agonist: Imiquimod (TLR7) […]

## COc1ccc(N2C(=O)/C(=C/c3ccc([N+](=O)[O-])s3)SC2=S)cc1 (library stock concentration (final ~1000-fold dilution): 10 mM)
[1]; agonist: LPS (TLR4) 0.1 ug/mL
  NF-kB SEAP reporter activity: 0.439
[1]; [4]
  NF-kB SEAP reporter activity: 2.23
[1]; [5]
  NF-kB SEAP reporter activity: 0.267
[1]; [6]
  NF-kB SEAP reporter activity: 0.382

## COc1ccc(N2C(=O)/C(=C/c3ccc([N+](=O)[O-])s3)SC2=S)cc1
[2]; [7]
  NF-kB SEAP reporter activity: 1.65
[2]; [8]
  NF-kB SEAP reporter activity: 1.63

## CC(NC(=O)/C(C#N)=C/c1cccc(Br)n1)c1ccccc1 (stereo unspecified) (library stock concentration (final ~1000-fold dilution): 10 mM)
[1]; agonist: LPS (TLR4) 0.1 ug/mL
  NF-kB SEAP reporter activity: 0.233
[1]; [4]
  NF-kB SEAP reporter activity: 0.186
[1]; [5]
  NF-kB SEAP reporter activity: 0.0992
[1]; [6]
  NF-kB SEAP reporter activity: 0.136

## CC(NC(=O)/C(C#N)=C/c1cccc(Br)n1)c1ccccc1 (stereo unspecified)
[2]; [7]
  NF-kB SEAP reporter activity: 0.268
[2]; [8]
  NF-kB SEAP reporter activity: 0.204

## CCC1OC(=O)C(C)(F)C(=O)C(C)C(OC2OC(C)CC(N(C)C)C2O)C(C)(OC)CC(C)C(=O)C(C)C2N(CCCCn3cc(-c4cccc(N)c4)nn3)C(=O)OC12C (stereo unspecified)
[2]; [9]
  NF-kB SEAP reporter activity: 1.53

## CCC1OC(=O)C(C)(F)C(=O)C(C)C(OC2OC(C)CC(N(C)C)C2O)C(C)(OC)CC(C)C(=O)C(C)C2N(CCCCn3cc(-c4cccc(N)c4)nn3)C(=O)OC12C (stereo unspecified) (library stock concentration (final ~1000-fold dilution): 10 mM)
[3]; agonist: LPS (TLR4) 0.1 ug/mL
  NF-kB SEAP reporter activity: 1.47
[3]; [4]
  NF-kB SEAP reporter activity: 0.196
[3]; [5]
  NF-kB SEAP reporter activity: 0.966
[3]; [6]
  NF-kB SEAP reporter activity: 0.98

## Nc1nc(-c2ccco2)c2cnn(Cc3ccccc3F)c2n1 (library stock concentration (final ~1000-fold dilution): 10 mM)
[3]; agonist: LPS (TLR4) 0.1 ug/mL
  NF-kB SEAP reporter activity: 1.11
[3]; [4]
  NF-kB SEAP reporter activity: 1.1
[3]; [5]
  NF-kB SEAP reporter activity: 1.03
[3]; [6]
  NF-kB SEAP reporter activity: 1.08

## Nc1nc(-c2ccco2)c2cnn(Cc3ccccc3F)c2n1
[2]; [10]
  NF-kB SEAP reporter activity: 1.05
[2]; [9]
  NF-kB SEAP reporter activity: 1.22

## NS(=O)(=O)c1ccc(NC(=S)N2CCN(C/C=C/c3ccccc3)CC2)cc1 (library stock concentration (final ~1000-fold dilution): 10 mM)
[3]; agonist: LPS (TLR4) 0.1 ug/mL
  NF-kB SEAP reporter activity: 1.42
[3]; [4]
  NF-kB SEAP reporter activity: 1.17
[3]; [5]
  NF-kB SEAP reporter activity: 0.787
[3]; [6]
  NF-kB SEAP reporter activity: 0.825

## NS(=O)(=O)c1ccc(NC(=S)N2CCN(C/C=C/c3ccccc3)CC2)cc1
[2]; [10]
  NF-kB SEAP reporter activity: 1.02
[2]; [9]
  NF-kB SEAP reporter activity: 1.1

## Cl.OCCNCc1ccc(OCc2ccc(F)cc2)c(OCc2ccc(F)cc2)c1
[2]; [7]
  NF-kB SEAP reporter activity: 1.41
[2]; [8]
  NF-kB SEAP reporter activity: 1.5

## Cl.OCCNCc1ccc(OCc2ccc(F)cc2)c(OCc2ccc(F)cc2)c1 (library stock concentration (final ~1000-fold dilution): 10 mM)
[1]; agonist: LPS (TLR4) 0.1 ug/mL
  NF-kB SEAP reporter activity: 0.702
[1]; [4]
  NF-kB SEAP reporter activity: 0.629
[1]; [5]
  NF-kB SEAP reporter activity: 0.301
[1]; [6]
  NF-kB SEAP reporter activity: 0.354

## Cl.N=C(N)NCCCCC(N)C(=O)O (stereo unspecified)
[2]; library stock concentration (final ~1000-fold dilution): 10 mM water, cytotoxicity flag (confluency mask): not cytotoxic, agonist: MPLA (TLR4) […]
  NF-kB SEAP reporter activity: 1.08

## Cl.N=C(N)NCCCCC(N)C(=O)O (stereo unspecified) (library stock concentration (final ~1000-fold dilution): 10 mM water)
[3]; agonist: LPS (TLR4) 0.1 ug/mL
  NF-kB SEAP reporter activity: 1.17
[3]; [4]
  NF-kB SEAP reporter activity: 1.12
[3]; [5]
  NF-kB SEAP reporter activity: 1.21
[3]; [6]
  NF-kB SEAP reporter activity: 0.923

## CCCCNc1ncc2c(-c3ccc(CN4CCN(C)CC4)cc3)cn(C3CCC(O)CC3)c2n1.Cl (stereo unspecified) (library stock concentration (final ~1000-fold dilution): 10 mM)
[1]; agonist: LPS (TLR4) 0.1 ug/mL
  NF-kB SEAP reporter activity: 0.236
[1]; [4]
  NF-kB SEAP reporter activity: 0.351
[1]; [5]
  NF-kB SEAP reporter activity: 0.128
[1]; [6]
  NF-kB SEAP reporter activity: 0.192

## CCCCNc1ncc2c(-c3ccc(CN4CCN(C)CC4)cc3)cn(C3CCC(O)CC3)c2n1.Cl (stereo unspecified)
[2]; [7]
  NF-kB SEAP reporter activity: 0.547
[2]; [8]
  NF-kB SEAP reporter activity: 0.322

## CN(C)C(=O)Nc1cccc(-c2ccc(N(C)C)cc2)c1
[2]; [10]
  NF-kB SEAP reporter activity: 0.998
[2]; [9]
  NF-kB SEAP reporter activity: 0.985

## CN(C)C(=O)Nc1cccc(-c2ccc(N(C)C)cc2)c1 (library stock concentration (final ~1000-fold dilution): 10 mM)
[3]; agonist: LPS (TLR4) 0.1 ug/mL
  NF-kB SEAP reporter activity: 1.52
[3]; [4]
  NF-kB SEAP reporter activity: 1.08
[3]; [5]
  NF-kB SEAP reporter activity: 0.914
[3]; [6]
  NF-kB SEAP reporter activity: 1.01

## CCn1cc(-c2ccnc3[nH]c(-c4cccc(CN(C)C)c4)cc23)c(-c2ccc(NC(=O)N(C)C)cc2)n1 (library stock concentration (final ~1000-fold dilution): 10 mM)
[3]; agonist: LPS (TLR4) 0.1 ug/mL
  NF-kB SEAP reporter activity: 6.43
[3]; [4]
  NF-kB SEAP reporter activity: 0.432
[3]; [5]
  NF-kB SEAP reporter activity: 1.83
[3]; [6]
  NF-kB SEAP reporter activity: 3.76

## CCn1cc(-c2ccnc3[nH]c(-c4cccc(CN(C)C)c4)cc23)c(-c2ccc(NC(=O)N(C)C)cc2)n1
[2]; [10]
  NF-kB SEAP reporter activity: 3.13
[2]; [9]
  NF-kB SEAP reporter activity: 2.67

## CS(=O)(=O)O.O=C(Nc1cccc(Cl)c1)Nc1ncc(CCNc2ncnc3ccsc23)s1
[2]; [7]
  NF-kB SEAP reporter activity: 0.503
[2]; [8]
  NF-kB SEAP reporter activity: 0.512

## CS(=O)(=O)O.O=C(Nc1cccc(Cl)c1)Nc1ncc(CCNc2ncnc3ccsc23)s1 (library stock concentration (final ~1000-fold dilution): 10 mM)
[1]; agonist: LPS (TLR4) 0.1 ug/mL
  NF-kB SEAP reporter activity: 1
[1]; [4]
  NF-kB SEAP reporter activity: 0.54
[1]; [5]
  NF-kB SEAP reporter activity: 0.153
[1]; [6]
  NF-kB SEAP reporter activity: 0.292

## CCCCCCOc1cc(C)c(O)c(C)c1C
[2]; [7]
  NF-kB SEAP reporter activity: 0.313
[2]; [8]
  NF-kB SEAP reporter activity: 1.36

## CCCCCCOc1cc(C)c(O)c(C)c1C (library stock concentration (final ~1000-fold dilution): 10 mM)
[1]; agonist: LPS (TLR4) 0.1 ug/mL
  NF-kB SEAP reporter activity: 0.406
[1]; [4]
  NF-kB SEAP reporter activity: 0.234
[1]; [5]
  NF-kB SEAP reporter activity: 0.154
[1]; [6]
  NF-kB SEAP reporter activity: 0.209

## c1cc(-c2cnn3cc(-c4ccc(OCCN5CCCCC5)cc4)cnc23)ccn1 (library stock concentration (final ~1000-fold dilution): 2 mM)
[3]; agonist: LPS (TLR4) 0.1 ug/mL
  NF-kB SEAP reporter activity: 1.38
[3]; [4]
  NF-kB SEAP reporter activity: 0.365
[3]; [5]
  NF-kB SEAP reporter activity: 1.32
[3]; [6]
  NF-kB SEAP reporter activity: 1.28

## c1cc(-c2cnn3cc(-c4ccc(OCCN5CCCCC5)cc4)cnc23)ccn1
[2]; library stock concentration (final ~1000-fold dilution): 2 mM, cytotoxicity flag (confluency mask): not cytotoxic, agonist: Imiquimod (TLR7) […]
  NF-kB SEAP reporter activity: 0.841
[2]; library stock concentration (final ~1000-fold dilution): 2 mM, cytotoxicity flag (confluency mask): not cytotoxic, agonist: MPLA (TLR4) […]
  NF-kB SEAP reporter activity: 1.08
